Screening results as filed in PubChem.
p53null 32C tox: kills p53 null cells at the permissive temperature. H1299-neo p53 null cells, ATP luminescence, 24 h, 32C. Potency, µM (top dose mostly 46.1 µM), inactives show top-dose activity change, negative = cytotoxicity, most hits filed as cytotoxic. 0.62% of 55,000 active;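 further: potency means the concentration at half of the fitted maximal effect; 0% = DMSO only and -100% = full killing by 100 µM tamoxifen; nearly all actives have a fitted effect of over 55% in size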
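AC50 values derive from Hill modelling of qHTS concentration-response data (up to 46 uM) in H1299-neo cells. Cells were treated 24 h at 32C following overnight attachment at 37C; viability was read as cellular ATP.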
PMP22 txn prim: PMP22 gene transcription modulation. S16 Pmp22-F2sN Schwann cells, FLuc/NLuc coincidence luminescence, 24 h. Potency, µM (titrated, usually from 57.5 µM), for the others: top-dose activity change, negative = inhibition, most hits filed as inhibitors. 2% of 43,000 active. AID 1508649; active means clear falling dose curves in both reporters; inconclusive means both reporters move, but less clearly or upward; inactive means either reporter flat; the % is the NLuc reporter signal; further: potency means the concentration at half of the fitted maximal effect; on the % scale 0 is the no-effect control and ±100 the full control effect
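Reporter cells (S16 Pmp22-F2sN, 500–1,000 per well) exposed to compounds for 24 h, 37C, 5% CO2; lysis with FLuc read after 10 min, then Stop&Glo and NLuc read after 10 min.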
p53null 39C tox: selectivity test: cytotoxicity in p53 null cells, nonpermissive temperature; AID 904; 0.97% of 55,000 active; Potency, µM (series often up to 46.1 µM), without a hit: at the highest dose activity, negative = cell killing, most hits filed as cytotoxic; H1299 p53-null (neo) cells, 39C, ATPlite viability, 24 h;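 further: potency means the concentration at half of the fitted maximal effect; 0% = DMSO only and -100% = full killing by 100 µM tamoxifen; nearly all actives have a fitted effect of over 50% in size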
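H1299 lung cancer cells, p53-null (H1299-neo) or expressing p53 A138V (H1299-p53A138V), were plated overnight at 37C, then exposed to compounds at up to 46 uM for 24 hr at 39C. Viability was read by ATP-based luminescence.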
OvCa metastasis: blocks SKOV3ip1 adhesion and invasion in omental model. SKOV3ip1-GFP adhesion/invasion on 3D omental model, fluorescence. Potency, µM (titrated, usually from 45.8 µM), for inactives: at the top dose activity change, negative = inhibition, actives largely listed as inhibitors. 0.1% of 46,000 active. AID 1963576;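 further: potency means the concentration at half of the fitted maximal effect; plate controls were DMSO wells for no effect and tomatine positive control wells for full effect; nearly all actives have a fitted effect of over 65% in size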
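Primary human omental fibroblast/mesothelial 3D culture pre-formed 48 h. SKOV3ip1-GFP cells added with compounds (0.36-46 umol/L), incubated 2 h RT/16 h 37 C, fixed; GFP cells quantified at 488/509 nm.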
pS6 MEF inh: mTORC1 pathway inhibition measured by phospho-rpS6 | Tsc2-/- p53-/- MEF, phospho-rpS6 immunofluorescence/PI, 24 h | Potency, µM (titrated, usually from 38.3 µM), inactives show top-dose activity change, negative = inhibition, actives largely listed as inhibitors | 0.78% of 44,000 active;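 further: potency means the concentration at half of the fitted maximal effect; plate controls were DMSO for no effect and rapamycin for full effect; nearly all actives have a fitted effect of over 50% in size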
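Read-out: phospho-S6 Alexa-488 intensity over PI intensity per well, scored as % active cells using thresholds from rapamycin (7.5 nM) and DMSO controls. Tsc2-/-, p53-/- MEFs exposed to compound for 24 h; PI cell count recorded as viability.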
S16 F2sN tox: cytotoxicity in S16 Pmp22-F2sN Schwann cells. S16 Pmp22-F2sN Schwann cells (luciferase reporters placed in the Pmp22 gene) viability, CellTiter-Glo, 24 h. Potency, µM (doses to about 57.5 µM), for inactives: top-dose activity change, negative = cytotoxicity, usual class: cytotoxic. 0.48% of 43,000 active; further: potency means the concentration at half of the fitted maximal effect; on the % scale 0 is the no-effect control and ±100 the full control effect; nearly all actives have a fitted effect of over 65% in size
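S16 Schwann cells carrying the Pmp22-F2sN reporter, seeded in 1536-well format, were exposed to library compounds for 24 h at 37C. Viability was read as CellTiter-Glo luminescence after 15 min at room temperature.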
NLuc sat counter: counter-screen for PMP22 expression modulators: NanoLuc inhibition, saturating substrate. shares compounds with PMP22 txn prim. Secreted NLuc enzyme (filtered S16 cell medium), Nano-Glo luminescence. Potency, µM (highest dose often 57.5 µM), without a hit: at the highest dose activity change, negative = inhibition, actives largely listed as inhibitors. 4% of 690 active; further: potency means the concentration at half of the fitted maximal effect; on the % scale 0 is the no-effect control and ±100 the full control effect
NLuc Km ctr: counter-screen for PMP22 expression modulators: NanoLuc inhibition at Km | Potency, µM (top dose mostly 57.5 µM), inactives show top-dose activity change, negative = inhibition, hits mostly inhibitors | secreted NLuc enzyme, coelenterazine luminescence, Km conditions | 5% of 690 active | shares compounds with PMP22 txn prim; further: potency means the concentration at half of the fitted maximal effect; on the % scale 0 is the no-effect control and ±100 the full control effect
FLuc ctr PMP22: inhibits firefly luciferase, PMP22 counter-screen; shares compounds with PMP22 txn prim; purified P. pyralis FLuc, luminescence, 10 min; Potency, µM (doses to about 57.5 µM), inactives show at the highest dose activity, negative = inhibition, usual class: inhibitors; 690 tested, under 10 active; AID 1508640; further: % of control where 0% means no effect
Target sequence (P08659 whole entry, looked up): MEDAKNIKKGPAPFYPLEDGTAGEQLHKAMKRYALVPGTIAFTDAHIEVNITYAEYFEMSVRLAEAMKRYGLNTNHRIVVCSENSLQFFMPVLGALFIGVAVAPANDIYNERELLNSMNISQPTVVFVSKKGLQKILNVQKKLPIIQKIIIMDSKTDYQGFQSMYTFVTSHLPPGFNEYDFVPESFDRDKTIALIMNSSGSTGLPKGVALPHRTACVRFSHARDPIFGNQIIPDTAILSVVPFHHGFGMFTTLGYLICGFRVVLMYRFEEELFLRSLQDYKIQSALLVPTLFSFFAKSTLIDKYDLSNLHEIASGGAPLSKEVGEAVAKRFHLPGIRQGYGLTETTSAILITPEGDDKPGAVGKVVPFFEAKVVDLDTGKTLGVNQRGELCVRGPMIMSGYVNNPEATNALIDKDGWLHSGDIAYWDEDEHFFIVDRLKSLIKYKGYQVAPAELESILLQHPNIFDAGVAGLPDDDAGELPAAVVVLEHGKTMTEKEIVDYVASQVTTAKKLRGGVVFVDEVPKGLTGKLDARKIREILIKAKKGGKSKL
S16 viab conf: S16 Schwann cell cytotoxicity, confirmatory | shares compounds with PMP22 txn prim | S16 Schwann cells viability, CellTiter-Glo ATP luminescence, 24 h | Potency, µM (top dose mostly 57.5 µM), inactives show at the top dose activity change, negative = viability loss, usual class: cytotoxic | 7% of 690 active | AID 1508641; further: potency means the concentration at half of the fitted maximal effect; on the % scale 0 is the no-effect control and ±100 the full control effect
PMP22 txn conf: confirmation of modulators of PMP22 gene transcription in S16 cells; shares compounds with PMP22 txn prim; 22% of 690 active; S16 Schwann cells Pmp22-F2sN, dual luciferase, 24 h; Potency, µM (series often up to 57.5 µM), without a hit: at the highest dose activity change, negative = inhibition, actives largely listed as inhibitors; active means clear falling dose curves in both reporters; inconclusive means both reporters move, but less clearly or upward; inactive means either reporter flat; the % is the FLuc reporter signal; further: potency means the concentration at half of the fitted maximal effect
PMP22 HiBiT cnf: confirmation of modulators of rat PMP22 protein expression; shares compounds with PMP22 txn prim; S16 Schwann cells Pmp22-HiBiT, luminescence, 48 h; Potency, µM (series often up to 27.9 µM), for inactives: at the highest dose activity change, negative = inhibition, usual class: inhibitors; 95 tested, under 10 active; AID 1508647
Target sequence (P25094 whole entry, looked up): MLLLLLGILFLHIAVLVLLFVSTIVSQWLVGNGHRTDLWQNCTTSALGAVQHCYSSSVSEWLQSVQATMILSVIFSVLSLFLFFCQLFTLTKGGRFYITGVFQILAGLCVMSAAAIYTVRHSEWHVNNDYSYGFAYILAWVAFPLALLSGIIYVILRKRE
The depositor's hits bear a star; i = inactive; ? = inconclusive; nt = not tested or not shown. A selection: hits, their analogues and other compounds. The true share with any hit is near 3%. Unless noted, the call rests on the fitted dose curve; in most records, active means well fitted curve in the direction sought with a large enough effect; inconclusive means small, poorly fitted or top-dose-only effect, or another doubt; inactive means no such curve, though single readings can be large; an effect the other way counts as inactive or inconclusive.

SMILES	p53null 32C tox	PMP22 txn prim	p53null 39C tox	OvCa metastasis	pS6 MEF inh	S16 F2sN tox	NLuc sat counter	NLuc Km ctr	FLuc ctr PMP22	S16 viab conf	PMP22 txn conf	others
CCc1ccccc1Nc1nn2c(=O)c3ccc(C(=O)Nc4cc(C)cc(C)c4)cc3nc2s1	13%	7.3µM*	-16%	1%	-10%	16%	-4%	?	-3%	22µM*	12µM*	PMP22 HiBiT cnf=-8%
Cc1cccc(C(=O)Nc2sc3c(c2C(=O)Nc2ccccc2)CCC3)c1	-2%	10%	-1%	3%	8%	7%	nt	nt	nt	nt	nt
CCOC(=O)c1ccccc1NC(=O)c1nn(C)c2c1COc1ccccc1-2	26%	17µM*	43%	-6%	-17%	9%	-7%	2%	-14%	-8%	18µM*
CCCCN(C)CCCNC(=O)C1CCN(S(=O)(=O)CC)CC1	-6%	-9%	-2%	?	6%	6%	nt	nt	nt	nt	nt
Cc1ccc(C)c(Nc2nn3c(=O)c4ccc(C(=O)NC5CCCCC5)cc4nc3s2)c1	-4%	-21%	12%	-2%	-2%	-19%	nt	nt	nt	nt	nt
COc1cc(OC)cc(-c2ccc3ncc4ccc(=O)n(-c5ccc(N6CCNCC6)c(C(F)(F)F)c5)c4c3c2)c1	nt	nt	nt	7%	nt	nt	nt	nt	nt	nt	nt
CC1=C(CC(=O)O)c2cc(F)ccc2C1=Cc1ccc(S(C)=O)cc1 (stereo unspecified)	nt	nt	nt	37%	nt	nt	nt	nt	nt	nt	nt
Cc1c(C(=O)Nc2ccc(F)cc2)oc2ccc(S(=O)(=O)N3CCCCCC3)cc12	6%	15µM*	24%	-16%	-5%	-28%	-10%	-19%	1%	-8%	-35%
COc1cccc(NC(=O)N(Cc2cn(C)c3ccccc23)C2CCCCC2)c1	-1%	10µM*	?	-2%	-2%	?	?	?	-3%	2%	?
CN(C)S(=O)(=O)c1ccc2c(c1)C(=Cc1cc3c([nH]1)CCCC3)C(=O)N2	nt	nt	nt	26%	nt	nt	nt	nt	nt	nt	nt
Cc1c(C(=O)NCc2cccc(Cl)c2)sc2nc[nH]c(=O)c12	14%	?	5%	6%	-14%	-4%	?	-18%	-1%	?	13%
CS(=O)(=O)N1CCc2c(-c3cnc(N)nc3)nc(N3CCOCC3)nc21	nt	nt	nt	8%	nt	nt	nt	nt	nt	nt	nt
O=C(CSc1nc2c(sc3ccccc32)c(=O)n1CCCC(=O)NC1CCCC1)Nc1ccc(F)cc1	-8%	?	-4%	i	-1%	?	-13%	12%	-15%	-31%	11µM*
COc1cc(-c2nc(Cn3nnc(C(=O)Nc4cc(C)cc(C)c4)c3C)c(C)o2)cc(OC)c1OC	20%	?	18%	i	-11%	5%	4.8µM*	3.9µM*	-8%	-2%	?
COc1cc(OC)cc(C(=O)Nc2cc(-c3nc4ccccc4[nH]3)ccc2C)c1	7%	-44%	-18%	i	0%	-27%	nt	nt	nt	nt	nt
COc1ccc(NC(=O)C2CCCN(c3nnc(C)c4c(C)n(-c5ccccc5)nc34)C2)cc1Cl (stereo unspecified)	?	20µM*	?	?	?	?	-9%	-1%	28%	43µM*	?
CN(C)CCOc1ccc(-c2nc(-c3ccc4c(c3)CCC4=NO)c(-c3ccncc3)[nH]2)cc1	nt	nt	nt	-4%	nt	nt	nt	nt	nt	nt	nt
Cc1ccc(C(=O)c2cc(O)c(O)c([N+](=O)[O-])c2)cc1	nt	nt	nt	26%	nt	nt	nt	nt	nt	nt	nt
COc1ccc(CNC(=O)c2ccc3c(c2)nc2n3CCCCC2)cc1	?	-9%	-57%	i	3%	3%	nt	nt	nt	nt	nt
CC1CCC(C(=O)N(c2cc(C#CC(C)(C)C)sc2C(=O)O)C2CCC(O)CC2)CC1 (stereo unspecified)	nt	nt	nt	-3%	nt	nt	nt	nt	nt	nt	nt
COCCCNC(=O)c1ccc2c(c1)N=C(C)c1c(C)ccc(C)c1S2	1%	0.089µM*	?	?	-10%	11%	-7%	?	-7%	11%	0.31µM*	PMP22 HiBiT cnf=?
CCOc1cc(CNc2ccc(O)cc2)cc(Br)c1OCc1ccccc1	12%	8.5µM*	?	0%	-8%	?	?	?	-11%	11%	15µM*	PMP22 HiBiT cnf=-11%
